Assay outcomes from PubChem BioAssay.
D1 antag: human D1 dopamine receptor antagonism; P21728; HEK293 TREx D1 cells, calcium flux, dopamine EC80; active compounds read low; activity change, negative = inhibition, % at 10 µM; 3.2% of 360,000 active; in the data active = activity change below about -30%
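Antagonism measured as reduced calcium response to an EC80 dopamine addition following 180 s compound pre-read; cells were inducible HEK293 Trex D1 plated overnight at 30 C, read kinetically at 1 cycle/sec.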
TRHR ag: agonists of human TRH receptor | P34981 | TRHR cells, calcium flux fluo-8, FDSS agonist mode | activation, % at 2 µM | 0.18% of 360,000 active | AID 493084
Target sequence (P34981 whole entry, looked up): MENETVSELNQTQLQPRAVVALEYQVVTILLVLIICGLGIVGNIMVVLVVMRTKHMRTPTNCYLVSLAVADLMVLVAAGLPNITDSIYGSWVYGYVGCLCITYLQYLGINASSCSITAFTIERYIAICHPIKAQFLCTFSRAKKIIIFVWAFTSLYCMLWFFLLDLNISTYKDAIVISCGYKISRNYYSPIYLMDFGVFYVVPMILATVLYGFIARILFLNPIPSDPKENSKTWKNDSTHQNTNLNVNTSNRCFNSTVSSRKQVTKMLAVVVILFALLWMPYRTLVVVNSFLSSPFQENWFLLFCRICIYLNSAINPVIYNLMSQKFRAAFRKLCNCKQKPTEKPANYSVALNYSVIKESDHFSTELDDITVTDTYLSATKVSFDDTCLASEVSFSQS
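In this calcium-flux screen, cells bearing human TRHR are dye-loaded with fluo-8, baselined for 10 cycles, then exposed to library compounds; positive kinetic calcium responses during the agonist phase mark hits, with TRH as control.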
D1 ag: agonists of human D1 dopamine receptor; P21728; HEK293 T-REx D1 cells, calcium flux, agonist mode; activation, % at 2 µM; 1% of 360,000 active
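Tetracycline-induced HEK293 TREx D1 cells, force-coupled to calcium signalling, were dye-loaded with a no-wash calcium kit. Compound was pin-added after a 10 s baseline. Fluorescence was read kinetically at 1 cycle/s for 180 s, with calcium rises flagged as agonism.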
TRHR PAM: allosterically enhances the human TRH receptor; enhancement, % at 2 µM; P34981; 0.66% of 360,000 active; TRHR cells, fluo-8 calcium fluorescence, EC20 TRH enhancement; in the data active = enhancement above about 30%
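Enhancer read-out: after compound pinning and an initial kinetic agonist-mode read, an EC20 of TRH (10 nM final) was injected and fluo-8 calcium signal (Ex 480/Em 530) followed at 1 s/cycle for 100 cycles in TRHR-expressing cells.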
LDHA inh: inhibitors of human lactate dehydrogenase A | P00338 | activity change, % (values are at about 110 or 230 µM) | purified LDHA, NADH/diaphorase-resazurin fluorescence; active compounds read low | 0.15% of 480,000 active | AID 1347041; in the data active = activity change below about -30%
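Resorufin fluorescence (ex540/em590), read at 0 and 20 min after diaphorase/resazurin addition, reports the NADH left after a 5 min room-temperature reaction of 2 nM human LDH5 with 0.06 mM NADH and 0.2 mM pyruvate.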
D1 potentiator: human D1 dopamine receptor positive modulation | P21728 | potentiation, % at 10 µM | HEK293 TREx D1 cells, calcium flux, dopamine EC20 potentiation | 0.036% of 360,000 active; in the data active = potentiation above about 30%
A number is an active result; i = inactive; nt = no result shown. Sampled rows, rich in hits. Any-hit rate of the full collection: about 3.6%. Rule as the data show it, unless noted: active = activation above about 30%; inactive = the rest.

SMILES	D1 antag	TRHR ag	D1 ag	TRHR PAM	LDHA inh	D1 potentiator
O=C(CCCN1C(=O)NC2(CCCC2)C1=O)Nc1cccc(S(=O)(=O)N2CCOCC2)c1	i	i	i	i	i	i
O=c1c2ccccc2[nH]c(=S)n1CCCN1CCN(c2ccccc2)CC1	-58	i	i	i	i	i
Cc1ccsc1C1C=C(c2cccc(Br)c2)Nc2ncnn21 (stereo unspecified)	i	i	42.7	i	i	i
O=C(/C=C/c1ccc(COc2ccc(F)cc2F)o1)c1cccc([N+](=O)[O-])c1	nt	nt	nt	nt	i	nt
Cc1oc2ccc(OC(=O)c3ccccc3F)cc2c1C(=O)OC(C)C	nt	nt	nt	nt	i	nt
O=C(COC(=O)c1cc(-c2cccs2)nc2ccccc12)NCC1CCCO1 (stereo unspecified)	nt	nt	nt	nt	i	nt
O=C(CCC(=O)OCC(=O)c1ccccc1)Nc1cccc(Cl)c1	i	i	i	i	i	i
O=C(Cn1cnc2ccccc2c1=O)c1ccc(Cl)cc1	-42	i	i	i	i	i
Nc1nc(Cl)nc(Nc2ccc(F)cc2)c1[N+](=O)[O-]	nt	nt	nt	nt	i	nt
COc1ccc(C(=O)Nc2nc(-c3ccc(Br)s3)ns2)cc1	nt	nt	nt	nt	-30.3	nt
CC1CCN(C(=O)Cn2cc(SCc3ccc(C(F)(F)F)cc3)c3ccccc32)CC1	nt	nt	nt	nt	i	nt
C/C(=N\NC(=O)Cc1ccc(Cl)cc1)c1ccccc1O	-36	i	i	i	i	i
Cc1ccc2c(c1)-c1c(cnn1CC(=O)O)CO2	i	i	i	i	i	i
CCC(=O)N1c2ccc(S(=O)(=O)NCc3ccc(F)cc3)cc2CC1C (stereo unspecified)	-33	i	i	i	i	i
O=S(=O)(c1ccc(F)cc1)N1CCN(C(=S)NCCc2ccccc2)CC1	i	i	i	i	i	i
COc1ccc(S(=O)(=O)Nc2ncccn2)cc1	-44	i	i	i	i	i
O=C(c1cccs1)N(Cc1ccco1)C1CC1	nt	nt	nt	nt	i	nt
O=C(Nc1ccccc1Oc1cccnc1)C1CCCN(C/C=C/c2ccc(F)cc2)C1 (stereo unspecified)	-30	i	i	i	i	i
CCSc1nc2c(c(=O)n(C)c(=O)n2C)n1CCc1ccc(OC)cc1	nt	nt	nt	nt	i	nt
CCOC(=O)c1sc(NC(=O)c2cccc(S(=O)(=O)N(CC)CC)c2)cc1C	i	i	i	i	i	i
CCc1ccc(Nc2ccc(C(=O)O)cc2[N+](=O)[O-])cc1	i	i	i	i	i	i
Cn1c(SCC(=O)Nc2ccc(F)cc2)nnc1C1CC1	i	i	i	i	i	i
CCCCOc1ccc(C(=O)NNC(=O)C2C3C=CC(C3)C2C(=O)O)cc1 (stereo unspecified)	-82.0	i	i	i	i	i
Cc1nc(Br)c(Br)c(C)c1Br	-30.7	i	i	i	i	i
CCOC(=O)C(=O)Nc1nccs1	-33.7	i	i	i	i	i
SMILES	D1 antag	TRHR ag	D1 ag	TRHR PAM	LDHA inh	D1 potentiator
CCCc1nnc(C(=O)Nc2ccc(C(=O)N3CCOCC3)cc2)s1	nt	nt	nt	nt	i	nt
Cc1ccc(S(=O)(=O)CCC(=O)OCC(=O)N(C)c2ccccc2)cc1	nt	nt	nt	nt	i	nt
CCC(C)c1ccc(NC(=O)C2CC3C=CC2C3)cc1 (stereo unspecified)	nt	nt	nt	nt	i	nt
Cc1ccccc1NS(=O)(=O)c1ccc2[nH]c(=O)[nH]c2c1	i	i	i	30	i	i
N#CCC(=O)Nc1ccc(C(=O)NCC(c2ccco2)N2CCCCC2)cc1 (stereo unspecified)	i	i	i	38	i	i
Cc1cc(OCC(=O)N[C@@H](CSCc2ccccc2)C(=O)O)c2c(C)c(C)c(=O)oc2c1	i	i	i	41	i	i
Cc1nn(-c2ccc(F)cc2F)c2c1-c1nc(N3CCCC3)ncc1CC2	-42	i	i	i	i	i
Cc1ccc(NS(=O)(=O)c2ccc3c(c2)CC(C)N3C(=O)C2CCC2)cc1Cl (stereo unspecified)	i	i	i	i	i	i
CCOc1ccccc1NC(=O)NC1CCCc2ccccc21 (stereo unspecified)	-33	i	i	i	i	i
Cc1cc(C)cc(NC(=O)N2CCN3CCCCC3C2)c1 (stereo unspecified)	i	i	i	i	i	i
CCOC(=O)c1ccc(NC(=O)CSc2nc(C)c(Cc3ccccc3)c(=O)[nH]2)cc1	-30.1	i	i	i	i	i
C#CCOCCOCCOCCNc1nc(N2CCN(C(=O)CCCCCCCCCCNC(=O)[C@H](CCCCN)n3cc(C)nn3)CC2)nc(N2CCN(C(=O)CCCCCCCCCCNC(=O)[C@@H]([C@H](C)CC)n3cc(CCCCCN)nn3)CC2)n1	i	i	i	i	nt	40
CCN(CC)c1ccc(C=Nc2ccc(OC)c(S(=O)(=O)N3CCOCC3)c2)c(O)c1	-32.5	i	i	i	i	i
CN(c1ccccc1)c1nc2c(c(=O)n(C)c(=O)n2C)n1CC(=O)O	nt	nt	nt	nt	i	nt
COc1cc(SC)ccc1C(=O)OC(C(=O)c1ccccc1)c1ccccc1 (stereo unspecified)	nt	nt	nt	nt	-33	nt
CCN1CCN(c2cc(C)c3cc(NC(=O)/C=C/c4cccc(Cl)c4)ccc3n2)CC1	-36	i	i	i	i	i
O=C(Nc1cccnc1)c1ccc(COc2ccccc2Br)cc1	-69.3	i	i	i	i	i
CC/C(C)=C(/C#N)C(=O)NC1CCCCC1	nt	nt	nt	nt	i	nt
Cn1cnc2c1c(=O)n(Cc1cccc(F)c1)c(=O)n2C	i	i	i	i	i	i
CN(C)C(=O)c1ccc(NC(=O)c2cc(-c3ccco3)nc3ccccc23)cc1	i	i	i	i	i	i
COc1cccc(CN(Cc2cccnc2)S(=O)(=O)c2ccc(-n3cnnn3)c(C)c2)c1	-32.4	i	i	i	i	i
CC1(NC(=O)CSc2nc(CN3CCOCC3)nc3ccccc23)CCS(=O)(=O)C1 (stereo unspecified)	nt	nt	nt	nt	i	nt
O=c1oc(-c2ccc(F)cc2)nn1CC(O)COc1ccc2ccccc2c1 (stereo unspecified)	nt	nt	nt	nt	-30	nt
Nc1[nH]n2c(=O)cc(-c3ccccc3)nc2c1N=Nc1ccccc1	-38	i	i	i	i	i
O=C(COc1ccc2c(c1)CCC(=O)N2)NOCc1ccccc1	nt	nt	nt	nt	i	nt
SMILES	D1 antag	TRHR ag	D1 ag	TRHR PAM	LDHA inh	D1 potentiator
CC(C)C(NC(=O)Cc1ccccc1)C(=O)OCc1ccc(C(N)=O)cc1 (stereo unspecified)	nt	nt	nt	nt	i	nt
N#Cc1c(-c2ccccc2)cc(C2CC2)nc1N	i	i	31	i	i	i
O=C(CCc1c[nH]c2ccccc12)NCc1ccc(Cl)cc1Cl	nt	nt	nt	nt	i	nt
CCCc1cc(=O)oc2cc(C)c3c(-c4ccccc4)coc3c12	i	i	i	49.2	i	i
CN(Cc1ccccc1)C(=O)C(C(=O)c1ccc(F)cc1)n1cc(Cl)ccc1=O (stereo unspecified)	i	i	i	i	i	i
CSc1cccc(NC(=O)/C=C/c2ccc(F)cc2)c1	nt	nt	nt	nt	i	nt
